The list is not random: actives were taken first. Their share in the collection is about 15%.
TDP1 cell noCPT: qHTS for Inhibitors of human tyrosyl-DNA phosphodiesterase 1 (TDP1): qHTS in cells in absence of CPT; DT40 Tdp1-/- hTDP1 cells, no CPT, ATP luminescence, 48 h; Potency, µM (top dose mostly 46.2 µM), for inactives: at the highest dose activity change, negative = growth inhibition, actives largely listed as inhibitors; 15% of 420,000 active; AID 686978, 2013; note: nearly all actives have a fitted effect of over 55% in size
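Stably hTDP1-transfected Tdp1-null chicken DT40 cells were treated with library compounds minus camptothecin and grown for at least 48 hr at 37 °C, after which cellular ATP was quantified by luminescence.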
12-LOX inh: blocks human arachidonate 12S-lipoxygenase | purified 12hLO, xylenol orange hydroperoxide absorbance | Potency, µM (titrated, usually from 108 µM), inactives show top-dose activity change, negative = inhibition, usual class: inhibitors | 1.1% of 580,000 active | AID 1671190
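Purified human 12hLO (150 nM final) in 25 mM Hepes, 0.01% Triton X-100, pH 7.0 was preincubated 15 min at room temperature with compound. Then 40 uM arachidonic acid was added, 30 min. Hydroperoxide was read by Fe-XO absorbance ratio 573/405 nm.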
TDP1 cell CPT: DT40-hTDP1 cell growth loss with CPT | chicken DT40 Tdp1-/-;hTDP1 cells + 20 nM CPT, ATP luminescence, 48 h | Potency, µM (top dose mostly 46.2 µM), for inactives: at the highest dose activity change, negative = growth inhibition, most hits filed as inhibitors | 12% of 420,000 active | AID 686979; note: nearly all actives have a fitted effect of over 55% in size
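Cell growth measured by CellTiter-Glo luminescence after a minimum 48 h, 37 C compound exposure with 20 nM CPT in Tdp1-knockout DT40 cells stably expressing hTDP1, seeded 400/well; qHTS titration format.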
VP16 counter: Gal4-VP16 reporter inhibition counter-screen | Potency, µM (doses to about 53.6 µM), without a hit: at the highest dose activity, negative = inhibition, hits mostly inhibitors | Drosophila S2 Gal4-VP16 UAS-luciferase, luminescence, 20 h | 3.5% of 310,000 active;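 note: Gal4-VP16 expression switched on by copper sulfate through the metallothionein promoter; nearly all actives have a fitted effect of over 50% in size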
RORgamma inh: inhibitors of mouse ROR gamma transcriptional activity; Drosophila S2 Gal4-RORgamma UAS-luciferase reporter, 20 h; 5.4% of 310,000 active; Potency, µM (highest dose often 53.6 µM), for inactives: at the highest dose activity change, negative = inhibition, hits mostly inhibitors; note: nearly all actives have a fitted effect of over 60% in size
Target sequence (P51450 whole entry, looked up, the tested form may be a part): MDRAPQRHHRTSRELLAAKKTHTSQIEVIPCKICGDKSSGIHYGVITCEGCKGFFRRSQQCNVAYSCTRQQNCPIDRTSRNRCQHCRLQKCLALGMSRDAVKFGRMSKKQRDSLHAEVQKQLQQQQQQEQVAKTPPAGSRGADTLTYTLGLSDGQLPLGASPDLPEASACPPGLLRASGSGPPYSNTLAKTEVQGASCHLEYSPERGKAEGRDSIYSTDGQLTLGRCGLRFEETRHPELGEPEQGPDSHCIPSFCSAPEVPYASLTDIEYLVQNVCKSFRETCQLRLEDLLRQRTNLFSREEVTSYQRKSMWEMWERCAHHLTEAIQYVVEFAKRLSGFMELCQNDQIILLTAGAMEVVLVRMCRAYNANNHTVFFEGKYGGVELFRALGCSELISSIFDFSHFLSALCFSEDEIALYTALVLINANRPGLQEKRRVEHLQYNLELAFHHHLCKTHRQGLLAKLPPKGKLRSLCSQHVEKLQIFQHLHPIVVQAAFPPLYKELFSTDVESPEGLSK
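ROR gamma transcriptional activity was tracked as Gal4-UAS luciferase output in stably transfected Drosophila Schneider cells, with compound added 1 hr before 700 uM copper sulfate induction and a 20 hr ambient-temperature incubation.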
ELG1 DNA repair: ELG1-dependent DNA repair inhibition; HEK293T ELG1-luciferase reporter, luminescence, 16 h; DNA damage induced by 5-fluorouridine; Potency, µM (highest dose often 46.1 µM), without a hit: top-dose activity change, negative = inhibition, most hits filed as inhibitors; 2.3% of 330,000 active; AID 504467; note: nearly all actives have a fitted effect of over 55% in size
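In this reporter screen, reduction of luminescence relative to DMSO vehicle indicated activity. Compounds and 5-fluorouridine were added together to 2,000 cells per well, incubated for 16 hr at 37 °C, then developed with ONE-Glo.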
Numbers without * were called inactive; ? = inconclusive; · = no result shown; [ ] = dose if it differs, or a comment. Calls come from the whole dose curve; as a rule, active = well fitted curve in the direction sought with a large enough effect; inconclusive = small, poorly fitted or top-dose-only effect, or another doubt; inactive = no such curve, though single readings can be large; an effect the other way counts as inactive or inconclusive. % is set by controls: 0 for no effect and ±100 for the full control effect; potency is the fitted concentration of half-maximal effect.

SMILES | TDP1 cell noCPT | 12-LOX inh | TDP1 cell CPT | VP16 counter | RORgamma inh | ELG1 DNA repair
O=[N+]([O-])c1cccc(/C=N/n2cnnc2)c1O | -15% | 9% | 4% | -20% | -23% | 5%
O=C(NCc1ccc(C(F)(F)F)cc1)C1CN(c2ccc(Cl)cc2)C(=O)N1 (configuration not stated) | · | -1% | · | · | · | ·
CN(Cc1ccc(F)cc1)C(=O)c1cccc(S(=O)(=O)N2CCN(c3ccc(F)cc3)CC2)c1 | 15µM* | ? | 16µM* | · | · | ?
O=C(Nc1cccc(C(=O)O)c1)Nc1ccc2c(c1)OCO2 | -17% | 1% | -14% | 11µM* | 10µM* | 2.6µM*
CCCn1nc(C(=O)NCC(C2CC2)N(C)C)c2ccccc2c1=O (configuration not stated) | · | -5% | · | · | · | ·
O=C(c1nc2ccccn2c1CN1CCC(Cc2ccccc2)CC1)N1CCCC1 | 23µM* | -10% | ? | 4% | 9% | 13%
Cc1cc(Cl)ccc1S(=O)(=O)N1CC(c2nc(-c3ccncc3)no2)C1 | · | -1% | · | · | · | ·
Cc1cc(C)n(-c2nc3cc(Cl)ccc3nc2NCc2ccncc2)n1 | · | -17% | · | · | · | ·
Cc1ccc2c(n1)N(C)[C@H](CO)CCN(Cc1ccc(C(C)C)cc1)C2 | · | 3%[176 µM] | · | · | · | ·
CCCCCCCCN=C(N)c1ccc(C(=O)OCC2CCCCC2)cc1 | · | · | · | 2% | 7.9µM* | ·
CC(Oc1ccc(C(C)(C)C)cc1)C(=O)NCC(c1ccco1)N1CCCC1 (configuration not stated) | 21µM* | 1% | 23µM* | · | · | 0%
COC(=O)[C@@]1(Cc2ccc(OC)cc2)[C@H]2c3cc(C(=O)N(C)C)n(CCO)c3C[C@H]2CN1C(=O)c1ccccc1 | · | · | · | 9% | -16% | ·
Cc1ccccc1-c1cc(-c2ccccc2O)n[nH]1 | 23µM* | ? | 21µM* | ? | 5.6µM* | ?
COc1cc2c(cc1OC)C(COc1ccc3c(C)cc(=O)oc3c1)N(C(=O)C(C)C)CC2 (configuration not stated) | 13µM* | ? | ? | · | · | ·
CC(C)Cc1nc2oc3c(NCc4cccnc4)ncnc3c2c2c1CCC2 | -11% | -18% | -25% | -9% | 17% | ?
COc1ccc(S(=O)(=O)N2CCCOC2CNC(=O)C(=O)NCCc2ccco2)cc1C (configuration not stated) | 7.3µM* | 0% | 5.8µM* | -5% | -40% | 1%
C/C(=N\Nc1cccc2cccnc12)c1ccccn1 | 0.92µM* | -22% | 0.73µM* | 4µM* | 0.63µM* | ?
COc1ccc(-c2noc(CCC(=O)N3CCN(c4ccc(F)cc4)CC3)n2)cc1 | -15% | -16% | -27% | · | · | 20%
COc1ccc(C2CC(O)(c3ccccc3)Oc3c(C)ccc(C)c32)cc1 (configuration not stated) | ? | -17% | ? | 13µM* | ? | 1%
CCc1ccc(Nc2ccc(S(=O)(=O)N3CCOCC3)cc2[N+](=O)[O-])cc1 | ? | -14% | ? | -6% | ? | -15%
Nc1nc2cc(S(=O)(=O)NC3=NCCCCC3)ccc2s1 | 13µM* | 15% | 15µM* | ? | ? | -1%
COCCNc1nc(NCCOC)c2sc(-c3ccccc3)cc2n1 | 26µM* | -12% | 26µM* | · | · | ·
Cc1ccc(Cl)cc1N1CCN(CC(=O)NC2CCCc3ccccc32)CC1 (configuration not stated) | 16µM* | 8% | ? | -11% | 20% | -14%
O=C(c1ccccc1)C(Sc1ncn[nH]1)c1ccccc1 (configuration not stated) | -20% | ? | 4% | -6% | -36% | -18%
CC(C)(C)C(=O)N1CCN(c2nc3ccc(Br)cc3s2)CC1 | 16µM* | 8% | 16µM* | -9% | ? | ?
SMILES | TDP1 cell noCPT | 12-LOX inh | TDP1 cell CPT | VP16 counter | RORgamma inh | ELG1 DNA repair
CCOc1ccc(CCNC(=O)CS(=O)(=O)Cc2nc(-c3ccccc3Cl)oc2C)cc1 | · | -23% | · | · | · | ·
NCC(c1ccccc1)c1ccccc1 | · | 1% | · | · | · | ·
O=[S+]([O-])(NCC1CN(Cc2ccc(O)cc2)CC12CN(c1ccccc1)C2)c1ccccc1 (configuration not stated) | · | 0% | · | · | · | ·
CCN(C(=O)Cn1c(=O)c2c(ncn2CC)n(Cc2ccccc2)c1=O)c1cccc2ccccc12 | · | 6% | · | · | · | ·
Cc1ccc2nc(NC(=O)c3ccc(N4C(=O)CCC4=O)cc3)sc2c1 | -3% | ? | 19% | -3% | 3% | ?
COc1ccc(C2=NN(C(=O)CCC(=O)O)C(c3ccccc3)C2)cc1 (configuration not stated) | 15% | 14% | -4% | -15% | -36% | -4%
Cc1noc(-c2cn(C3CCN(C(=O)c4sccc4C)C3)nn2)n1 (configuration not stated) | · | 15% | · | · | · | ·
Cc1ccc(C(=O)NCCc2ccccc2)cc1S(=O)(=O)N1CCOCC1 | -2% | 4% | 5% | · | · | ?
CC(=O)N1CCCc2cc(S(=O)(=O)N3CCCC(C(=O)Nc4cccc(Cl)c4C)C3)ccc21 (configuration not stated) | ? | ? | 16µM* | · | · | ·
Clc1cc(CSc2ncnc3ccccc23)cc2c1OCCCO2 | · | 24% | · | · | · | ·
Cc1ccc(NC(=O)c2ccc3c(c2)OCCO3)cc1S(=O)(=O)Nc1cccc(Cl)c1 | 21µM* | -14% | 16µM* | ? | 26% | ?
CC(Sc1nc2ccccc2o1)C(=O)N1CCCC1 (configuration not stated) | · | 0% | · | · | · | ·
Cc1nc2cccnc2n1-c1cccc(C(=O)NCc2cccc(Cl)c2)c1 | 18µM* | -19% | 21µM* | · | · | ·
COCCCNC(=O)C1c2ccccc2C(=O)N(C2CCCCC2)C12CCCCC2 (configuration not stated) | · | 52% | · | · | · | ·

From PubChem
